Assay outcomes deposited in PubChem BioAssay by National Center for Advancing Translational Sciences (NCATS).
TSHR ag – agonists of human thyroid stimulating hormone receptor. P16473. HEK293-CNG-TSHR cells (CNG channel as cAMP sensor), membrane potential dye, cAMP. Potency, µM (series often up to 57.1 µM), for inactives: at the top dose activation, actives largely listed as activators. 73,000 compounds, 0.48% hits. AID 926; active means well fitted activation curve with a large enough effect in the main read-out, with a control signal flat, not every such curve was filed as active; inconclusive means small, poorly fitted or top-dose-only effect, or a change in a side signal; inactive means no such curve, though single readings can be large or run the other way; % of control where 0% means no effect;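 further: the control signal comes from parental cells without the receptor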
Target sequence (P16473 whole entry, looked up): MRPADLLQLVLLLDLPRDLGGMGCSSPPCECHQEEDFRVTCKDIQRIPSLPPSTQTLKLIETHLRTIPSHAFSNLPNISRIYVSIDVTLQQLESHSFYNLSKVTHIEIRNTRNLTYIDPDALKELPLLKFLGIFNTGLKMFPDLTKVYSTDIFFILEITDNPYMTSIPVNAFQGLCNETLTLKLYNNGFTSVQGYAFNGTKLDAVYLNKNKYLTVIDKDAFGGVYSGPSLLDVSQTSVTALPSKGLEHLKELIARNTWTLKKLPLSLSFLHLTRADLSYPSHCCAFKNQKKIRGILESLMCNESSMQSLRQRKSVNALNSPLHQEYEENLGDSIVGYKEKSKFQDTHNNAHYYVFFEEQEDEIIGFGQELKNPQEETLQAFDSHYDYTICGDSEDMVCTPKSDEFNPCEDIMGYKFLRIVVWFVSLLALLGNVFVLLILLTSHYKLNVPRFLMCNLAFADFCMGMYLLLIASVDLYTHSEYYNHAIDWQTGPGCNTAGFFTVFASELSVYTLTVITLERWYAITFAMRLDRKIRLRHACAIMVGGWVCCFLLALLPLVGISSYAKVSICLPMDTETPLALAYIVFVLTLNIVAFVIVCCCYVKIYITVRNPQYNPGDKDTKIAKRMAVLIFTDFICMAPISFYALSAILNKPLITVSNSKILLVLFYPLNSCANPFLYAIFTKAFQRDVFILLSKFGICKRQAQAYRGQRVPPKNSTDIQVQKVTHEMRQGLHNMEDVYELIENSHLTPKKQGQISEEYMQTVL
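HEK 293 cells stably expressing TSHR and a cAMP-gated CNG channel; parental CNG-only cells as counterscreen. Cells preloaded 60 min with membrane potential dye plus 100 uM RO 20-1724, then compound 30 min; fluorescence read at 590 nm.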
HEK293 cAMP ctrl – counter-screen for TSHR agonists: cAMP increase in parental HEK293; parental HEK293 CNG cAMP sensor, membrane potential fluorescence; Potency, µM (titrated, usually from 57.1 µM), for inactives: at the top dose activation, most hits filed as activators; 73,000 compounds, 2.5% hits; AID 938; active means well fitted activation curve with a large enough effect; inconclusive means small, poorly fitted or top-dose-only effect; inactive means no such curve, though single readings can be large or run the other way; further: % of control where 0% means no effect; nearly all actives have a fitted effect of over 55% in size
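Parental HEK 293 cells stably expressing a cAMP-gated CNG channel were loaded with membrane potential dye containing 100 uM RO 20-1724 for 60 min. Compound added for 30 min; depolarization read as fluorescence intensity at 590 nm.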
CRE-bla Fsk – CRE-bla signaling modulation under forskolin stimulation | CHO CRE-bla reporter (cAMP response element driving beta-lactamase), forskolin EC10, beta-lactamase ratio | Potency, µM (doses to about 38.2 µM), without a hit: at the highest dose activity change, negative = inhibition, hits mostly activators | 71,000 compounds, 2.5% hits | AID 662; active means well fitted activation curve with a large enough effect in the signal ratio, with a control signal flat, not every such curve was filed as active; inconclusive means small, poorly fitted or top-dose-only effect, or effect the other way, or a change in a side signal; the % refers to the signal ratio; further: % of control where 0% means no effect
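CRE-bla CHO cells stimulated with EC10 NKH 477 (water-soluble forskolin) and compound titrations, 3 h at 37C; beta-lactamase read with CCF4 after 2 h at room temperature. Activity from 460/530 nm emission ratio, AC50 values for positive or negative modulation.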
IkB signaling – IkB pathway inhibition in ABC-DLBCL cells | AID 445 | 110,000 compounds, 0.04% hits | ABC-DLBCL IkBa-CBG/CBR dual luciferase ratio, 4 h; response scale: scaled: untreated 0%, proteasome inhibitor 100% | Potency, µM (highest dose often 57.1 µM), without a hit: top-dose IkBa stabilization activation; active means well fitted curve in the direction sought with a large enough effect in the signal ratio, not every such curve was filed as active; inconclusive means small, poorly fitted or top-dose-only effect, or a change in a side signal; the % refers to the signal ratio;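 further: the direction sought is a rising ratio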
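Curves were fitted separately to fusion (green), unfused (red) and ratio luminescence, then classed by r2, magnitude and activity. Cells: OCI-Ly3, 4 h compound plus doxycycline at 37C; 10 uM MG-132 defined full response.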
Hsp90 Hop PPI – changes Hsp90-Hop TPR2A binding signal, up or down | AlphaScreen TPR2A-His6 binding biotin-Hsp90 C-terminal peptide | AID 595 | 71,000 compounds, 0.44% hits | Potency, µM (series often up to 57 µM), for the others: top-dose activity change, negative = inhibition; active means well fitted curve in either direction with a large enough effect; inconclusive means small, poorly fitted or top-dose-only effect, or another doubt; further: on the % scale 0 is the no-effect control and ±100 the full control effect
* hit, by the source's call; ? = inconclusive; . = no result given; [ ] = another dose, or the depositor's remark. Sampled rows, rich in hits. Any-hit rate of the full collection: about 3.5%. Potency means the concentration at half of the fitted maximal effect.

SMILES	TSHR ag	HEK293 cAMP ctrl	CRE-bla Fsk	IkB signaling	Hsp90 Hop PPI
Cc1nn(-c2ccc(N3CCCC3)nn2)c(C)c1CCC(=O)NCc1ccc(OC(C)C)cc1	.	.	.	0%	.
CCOC(=O)c1cccc(NC(=O)c2cc3sccc3n2C)c1	?	10µM*	?	?	4%
O=c1ccc2cc3ccoc3cc2o1	-1%	2%	15%	0%[11.4 µM]	1%
COc1ccc(Cc2ccc3[nH]c(=O)cc(C)c3c2)cc1S(=O)(=O)O	-2%[11.4 µM]	8%[11.4 µM]	11%[7.6 µM]	0%[11.4 µM]	-5%[11 µM]
N#Cc1c(N)nc(SC2CCCCC2=O)c(C#N)c1-c1ccco1 (stereo not drawn)	6%	-7%	10µM*	?	1%
O=C(Nc1ccc2nc(-c3cccs3)[nH]c2c1)c1cccs1	25%	11%	3.2µM*	?	-6%
COCC(C)n1c(C)cc(C(=O)COC(=O)c2c(NC(C)=O)sc(C)c2C)c1C (stereo not drawn)	13µM*	4%	12%	0%	-3%
COc1cc(COc2cc(N)c(Cl)cc2C(=O)CCC2CCN(CCNS(C)(=O)=O)CC2)cc(OC)c1	-24%	-17%	?	?	-5%
Cc1ccc2oc(=O)n(Cc3ccccc3OC(C)C)c2c1	?	25µM*	10%	?	25%
NC(=O)c1ccccc1NS(=O)(=O)Cc1ccc(Cl)cc1	7%	-4%	-5%	7%	-2%
Cc1nnc(SCC(=O)c2cc(C)n(-c3ccc4c(c3)OCO4)c2C)s1	?	16µM*	13%	?	-11%
COC(=O)c1ccc(C(/C=C/[C@@H](C)C(=O)NCCc2c[nH]c3ccccc23)NC(=O)OCc2ccccc2)cc1 (stereo partly drawn)	17%	25%	-10%	.	-7%
CCN1CCN(c2ncnc3c2oc2nc(C(C)C)c4c(c23)CCC4)CC1	-1%	24%	11%	-4%	-4%
O=C(NCc1ccccc1)[C@@H]1C[C@H]1[C@@H](NP(=O)(c1ccccc1)c1ccccc1)c1ccccc1	?	?	-22%	.	-8%
Cc1cc(C)n(-c2nc(NCC3CCCO3)c3c4c(sc3n2)COC(C)(C)C4)n1 (stereo not drawn)	?	25µM*	13µM*	-4%	-9%
CCOc1ccc2[nH]c(=O)c(CN(Cc3ccco3)Cc3nnnn3Cc3ccccc3)cc2c1	?	32µM*	?	?	-2%
CCSCCCC(=O)O	?	?	-4%[7.6 µM]	0%[11.4 µM]	-2%[11 µM]
COc1ncc2nc(-c3ccc(Cl)cc3)c(=O)n(Cc3cccs3)c2n1	6%	9%	13µM*	-2%[11.4 µM]	-4%
CCCCCC1=C2CNC(CC(C)C)(C(=O)OC)C=C2C(C)C1=O (stereo not drawn)	?	?	-8%	.	3%
CCn1c(=O)cc(OCC(=O)NCc2ccc(C)o2)c2ccccc21	0%[11.4 µM]	0%	?	4%	1%
CCC(C(=O)N1CCN(c2cccc(Cl)c2)CC1)c1ccccc1 (stereo not drawn)	?	25µM*	?	?	11%
COc1cc2c(cc1OC)/C(=C/C#N)NC(C)(C)C2	11%	21%	2µM*	-2%	-7%
COc1cc2c(cc1OC)C1=C(C#N)CCC(=O)N1CC2	11%	-2%	?	-2%	?
Cc1cccc(N(CC(N)=O)C2SC(=O)N(Cc3cccc(C(=O)O)c3)C2=O)c1 (stereo not drawn)	.	.	.	6%	.
COc1ccccc1N1CCN(c2ccc(-c3ccccc3)nn2)CC1	?	?	?	4µM*	-13%
SMILES	TSHR ag	HEK293 cAMP ctrl	CRE-bla Fsk	IkB signaling	Hsp90 Hop PPI
COC(=O)c1ccc(C(/C=C/[C@@H](C)C(=O)N(C)Cc2ccccc2)NC(=O)OCc2ccccc2)cc1 (stereo partly drawn)	?	?	-8%	.	3%
Cc1cc(C)c2nc(SCC(=O)N3CCCCC3)c(C#N)cc2c1	?	?	-14%	-1%	-4%
COC(=O)c1cc(OC)c(OC)cc1NC(=O)c1c(-c2ccccc2Cl)noc1C	?	?	1µM*	2%	-3%[11 µM]
O=c1c(-c2ccc(Cl)cc2)nc2cncnc2n1Cc1ccccc1	0%	12%	13µM*	1%[11.4 µM]	-7%
OCC1OC(c2ccc3c(c2)OCO3)C=CC1Oc1ccc(C2CCCC2)cc1 (stereo not drawn)	5%[11.4 µM]	6%[11.4 µM]	.	.	.
COc1cccc(-c2ccc3ncnc(N(C)Cc4ccco4)c3c2)c1	?	16µM*	10%	-2%[11.4 µM]	-20%
COC(=O)c1sccc1NC(=O)c1ccncc1	5%	12%	10µM*	-3%	0%
CCOc1ccc2[nH]c(C)c(CN3CCOCC3)c(=O)c2c1	-1%	-12%	-1%	-1%	0%
O=C(C1CC1)N1CCc2cc(Br)cc(S(=O)(=O)N3CCN(c4ccccn4)CC3)c21	?	16µM*	12%	2%	0%
Cc1cc(C)n2nc3ccccc3c2n1	?	?	5µM*	0%	1%
C=CCOCC1CN2C(CCC(C)C2c2ccc(Br)cc2)C(=O)O1 (stereo not drawn)	9%[11.4 µM]	16%[11.4 µM]	.	.	.
CCC(=O)Nc1nonc1-c1nc2ccccc2n1N(C(=O)CC)C(=O)CC	6%[11.4 µM]	9%	-4%	-1%	0%
O[C@@H](c1cc(C(F)(F)F)nc2c(Cl)cc(Cl)cc12)[C@@H]1CCCCN1	-3%[11.4 µM]	11%[11.4 µM]	-12%[7.6 µM]	0%[11.4 µM]	0%[11 µM]
Cc1cc(NC(=O)c2c(-c3ccccc3Cl)noc2C)no1	1%	8%	-8%	0%	-4%
CON(C)C(=O)c1nnc2c(n1)[nH]c1ccccc12	1%[11.4 µM]	6%[11.4 µM]	.	.	.
O=c1c2c3c(sc2n(Cc2ccccc2F)c(=O)n1-c1ccc(Cl)cc1)CCCC3	.	.	.	2%	.
CC(C)=CCNc1ncnc2c1c(C#N)cn2[C@H]1O[C@@H](CO)[C@@H](O)[C@@H]1O	2%[11.4 µM]	-4%[11.4 µM]	2%[7.6 µM]	1%[11.4 µM]	-2%[11 µM]
C=CCn1c(SCC(=O)NCc2ccc3c(c2)OCO3)nnc1C1COc2ccccc2O1 (stereo not drawn)	12%	28%	-10%	1%	-3%
COc1cccc(-c2cc3nc(-c4ccccc4)cc(N4CCC5(CC4)OCCO5)n3n2)c1	5%	8%	3.2µM*	2%	20µM*
COC(=O)c1cc2c(=O)n3ccccc3nc2n(Cc2cccnc2)c1=N	-3%	-1%	15%	0%	-6%
O=C1Nc2ccc(S(=O)(=O)N3CCCCCC3)c3cccc1c23	?	32µM*	?	4%	7%
COc1ccccc1-c1ccc2ncnc(NCc3cnc(C)cn3)c2c1	?	25µM*	?	2%[11.4 µM]	-2%
